Screens: PubChem, National Center for Advancing Translational Sciences (NCATS)
SMN2 splice enh: increases expression of the SMN2 splice variant; HEK293 SMN2-luciferase splicing reporter, luminescence, 30-36 h; Potency, µM (doses to about 46.1 µM), for inactives: at the top dose activity change, positive = activation, usual class: activators; 2.8% of 210,000 active; AID 1458; further: % of control where 0% means no effect; nearly all actives have a fitted effect of over 55% in size
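HEK293 cells carry an SMN2 […]–luciferase reporter in which exon 7 inclusion puts luciferase in frame. Cells were plated 10-12 h before compound addition, then incubated 30-36 h at 37C. ONE-Glo luminescence was read; sodium butyrate at 4.5 mM final served as control.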
Rab9 prom act: Rab9 promoter activation; 2.8% of 320,000 active; Huh7 Rab9 promoter-luciferase reporter, luminescence, 24 h; Potency, µM (series often up to 9.22 µM), inactives show at the highest dose activation, negative = inhibition, actives largely listed as activators; further: % of control where 0% means no effect; nearly all actives have a fitted effect of over 60% in size
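Huh7 reporter line, Rab9 promoter upstream of luciferase. Compound exposure 24 h at 37 °C in reduced-serum medium with 10% FBS. Read-out: luminescence.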
ELG1 genotoxic: genotoxicity induction in ELG1-luciferase HEK293T cells; HEK293T ELG1-luciferase reporter, luminescence, 16 h; 1.3% of 330,000 active; Potency, µM (doses to about 46 µM), for the others: top-dose activity change, positive = activation, usual class: activators; further: % of control where 0% means no effect; nearly all actives have a fitted effect of over 60% in size
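After overnight (16 hr) compound treatment at 37 °C, ELG1-luciferase HEK293T cells were lysed with ONE-Glo; luminescence quantified 30 min later at room temperature.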
NPC1 prom act: NPC1 promoter activation | Huh7 NPC1 promoter luciferase reporter, 24 h | Potency, µM (titrated, usually from 9.22 µM), for the others: at the top dose activation, usual class: activators | 2.4% of 320,000 active | AID 485313; further: % of control where 0% means no effect; nearly all actives have a fitted effect of over 60% in size
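NPC1 promoter–luciferase Huh7 cells; 24 h compound; luminescence.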
FLuc counter: firefly luciferase modulation, counter-screen for miR-21 project. P08659. purified FLuc, Km substrates, luminescence inhibition. Potency, µM (doses to about 57.5 µM), inactives show at the top dose activity change, negative = inhibition, usual class: inhibitors. 6.9% of 360,000 active;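 further: plate controls were vehicle for no effect and reference inhibitor for full effect; nearly all actives have a fitted effect of over 55% in size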
Target sequence (P08659 whole entry, looked up): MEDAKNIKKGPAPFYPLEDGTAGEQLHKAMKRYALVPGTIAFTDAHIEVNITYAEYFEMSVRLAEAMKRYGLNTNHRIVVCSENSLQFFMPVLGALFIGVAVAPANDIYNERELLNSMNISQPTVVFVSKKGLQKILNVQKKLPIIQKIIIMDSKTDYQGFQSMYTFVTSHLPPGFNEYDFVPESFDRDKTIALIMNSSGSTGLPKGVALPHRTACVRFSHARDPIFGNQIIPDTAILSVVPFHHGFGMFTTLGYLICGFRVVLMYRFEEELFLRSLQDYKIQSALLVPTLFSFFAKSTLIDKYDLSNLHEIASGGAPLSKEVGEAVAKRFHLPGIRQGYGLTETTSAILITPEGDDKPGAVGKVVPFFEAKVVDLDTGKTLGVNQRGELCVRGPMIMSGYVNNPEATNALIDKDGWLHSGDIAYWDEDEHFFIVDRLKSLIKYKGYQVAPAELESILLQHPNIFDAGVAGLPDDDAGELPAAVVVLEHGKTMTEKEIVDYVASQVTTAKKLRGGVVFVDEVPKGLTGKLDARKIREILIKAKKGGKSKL
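Purified P. pyralis luciferase (10nM final) with 10uM D-luciferin and 10uM ATP (Km levels) in 50mM Tris acetate pH 7.5, 10mM Mg acetate, 0.01% Tween-20, 0.05% BSA; qHTS 6-point titration, ~60 µM downward; luminescence read.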
An asterisk follows results filed as active; u = inconclusive; x = no result given; ! = a repeat was not active; [ ] = dose if it differs, or a comment. Shown are actives, neighbours in structure and some others; about 7.4% of the full set was active somewhere. The call rests on the fitted dose curve; in most records, active means well fitted curve in the direction sought with a large enough effect; inconclusive means small, poorly fitted or top-dose-only effect, or another doubt; inactive means no such curve, though single readings can be large; an effect the other way counts as inactive or inconclusive. Potency means the concentration at half of the fitted maximal effect.

SMILES	SMN2 splice enh	Rab9 prom act	ELG1 genotoxic	NPC1 prom act	FLuc counter
Cc1cc(N/N=C/c2ccc(O)cc2O)nc(N2CCOCC2)n1	x	-4%	4%	-3%	7.6µM*
COc1cc(Cl)ccc1OCc1cc(C(=O)N(C)CC2CCCCO2)no1 (stereo not given)	x	4µM*	u	3.5µM*	19µM*
CCOC(CNC(=O)c1ccc2nc(N3CCC(C)CC3)sc2c1)OCC	-52%	u	u	u	17µM*
Cc1ccc(NC(=O)COc2ccccc2C(=O)Nc2ccccc2)cc1Cl	-9%[1.84 µM]	-3%	1%	4%	u
NC(=O)c1c(NC(=O)c2cccs2)sc2c1CCCCCC2	u	3.2µM*	6%	u	4.8µM*
COc1ccc(CNC(=O)c2cc3c(=O)n(C)c4ccccc4c3n2C)c(OC)c1	1%	x	x	x	4%
CCCCNC(=O)CSc1nc2ccccc2nc1Cc1ccccc1	x	x	x	x	0%
Fc1cccc(Cl)c1Cc1noc(/C=C/c2ccccc2)n1	x	u	15%	u	13µM*
COc1ccc(-c2nc3ccc(C)cn3c2NCc2ccc3c(c2)OCO3)cc1	-87%	u	12%	28%	13µM*
COc1ccc(-n2nc(C(=O)NCC(=O)N3CCCCC3)c3ccccc3c2=O)c(OC)c1	x	u	u	23%	3.8µM*
CC1CCN(C(=O)Cn2cc(SCc3cccc(F)c3)c3ccccc32)CC1	x	x	x	x	-3%
Cc1ccc(/C=C2/SC(=S)N(C3CCCCC3)C2=O)o1	x	16%	7%	1%	3%
O=C(N/N=C/c1ccoc1)c1ccc([N+](=O)[O-])cc1	x	1%	7%	4%	21µM*
COc1cccc(CNC(=O)CC(c2ccc(F)cc2)N2Cc3ccccc3C2=O)c1 (stereo not given)	x	x	x	x	1%
CCOc1cccc2cc(C(=O)NC(C)c3ccccc3)c(=N)oc12 (stereo not given)	x	3%	-2%	0%	1%
O=C(CSc1nnc(NC(=O)c2cccc(Br)c2)s1)NCC1CCCO1 (stereo not given)	x	x	u	u	8.5µM*
CCOc1ccc(NC(=O)CN2C(=O)C(c3ccccc3)=NC23CCCCCC3)cc1	32%	x	x	x	-4%
COc1ccc(-c2nc(-c3ccc(Br)cc3)no2)c(OC)c1	7.1µM*	x	x	x	1.2µM*
O=C(CSc1nnc(NC2CCCCC2)s1)Nc1ccc(N2CCOCC2)cc1	-13%	14%	10%	17%	13µM*
Cc1ccc2nc(-c3ccccc3)c(NC(=O)c3ccco3)n2c1	-12%	-1%	0%	-2%	-13%
CCCn1c(C)cc(C(=O)COC(=O)c2ccc(Cl)c(S(=O)(=O)N3CCCC3)c2)c1C	-20%	-2%	1%	-2%	2.4µM*
CC(=O)N(C)c1nc(-c2ccc(Cl)cc2)cs1	-7%	3.5µM*	4%	u	u
Cc1ccccc1C(=O)N/N=C/c1ccncc1	-1%	11%	7%	13%	u
CC(C)(C)c1ccc(C(=O)O/N=C(\N)c2ccccc2)cc1	x	-12%	u	-16%	0.76µM*
O=C(Nc1nc(-c2ccccc2)cs1)NC1CCCCC1	-28%	20%	23µM*	17%	u
SMILES	SMN2 splice enh	Rab9 prom act	ELG1 genotoxic	NPC1 prom act	FLuc counter
CC(C)(C)c1cc(NC(=O)Nc2ccccc2OC(F)(F)F)no1	x	-3%	1%	2%	-2%
CN(C)c1ccc(C(=O)/C=C/c2ccco2)cc1	13µM*	2.8µM*	u	3.2µM*	0.38µM*
O=C(N/N=C/c1ccc(-c2ccc(Cl)c(C(=O)O)c2)o1)c1cc2c(ccc3ccccc32)o1	x	1%	5%	13%	21µM*
O=C(c1cc(-c2ccccn2)nc2ccccc12)N1CCN(c2ncccn2)CC1	15%	11%	-7%	-5%	u
Cc1ccc(C)c2sc(N3CCN(C(=O)C(C)(C)C)CC3)nc12	x	x	x	x	-8%
O=C(CCCN1C(=O)/C(=C\c2ccco2)SC1=S)Nc1ccc2ccccc2c1	265%	0%	0%	4%	-1%
C=CCOC[C@@H]1CN2[C@H](c3ccc(Br)cc3)[C@@H](C)CC[C@H]2C(=O)O1	9%	x	x	x	x
COc1cccc(NC(=O)C(=O)NCCC2CCCCN2S(=O)(=O)c2ccccc2)c1 (stereo not given)	x	13%	5%	0%	24µM*
S=c1[nH]nc(-c2cc(-c3ccccc3)n[nH]2)n1/N=C/C=C/c1ccco1	x	0%	5%	-3%	13µM*
Cc1cccc(NC(=O)c2cn(-c3ccccc3)nc2-c2ccccc2)c1	8%	-1%	1%	-2%	13µM*
CNc1cnn(-c2ccc(C)cc2)c(=O)c1Sc1ccc(C)cc1	8%	1%	2%	0%	-1%
Cc1ccc(NC(=O)Nc2nnc(N(C)C3CCCCC3)s2)c(Cl)c1	x	x	x	x	-4%
Cc1ccc(N2C(=O)CS(=O)(=O)C23C(=O)N(Cc2cccc(F)c2)c2ccccc23)cc1Cl (stereo not given)	-7%	x	x	x	2%
O=C(Nc1nnc(S(=O)(=O)Nc2ccccc2)s1)C1CCCCC1	x	-6%	0%	-3%	8.5µM*!
CN(C)/C=C/C(=O)/C=C/c1ccc(Cl)cc1	13µM*	u	u	u	13µM*
O=C(OCC(=O)N1CCN(C(=O)c2ccco2)CC1)c1cc(-c2ccc(F)cc2)nc2ccccc12	-8%	-13%	-19%	-2%	11µM*
COc1cccc([C@@H]2Oc3ccc(Br)cc3C[C@H]2OC(=O)Nc2ccc(OC(F)F)cc2)c1	0%	x	x	x	x
Cc1ccc(SCCSc2nc(C)cc(=O)[nH]2)cc1	x	u	23µM*	u	5.4µM*
O=C(Nc1ncccc1O)c1ccc2ccccc2c1	x	-7%	-7%	-3%	1%
CC(=O)N1CCc2cc(S(=O)(=O)NC(CC(C)C)C(=O)NCCc3ccccc3)ccc21 (stereo not given)	5%	x	x	x	4%
COCCn1c(C)cc(C(=O)CSc2nncn2-c2ccccc2)c1C	4%	-1%	7%	0%	19µM*
COc1cc2c(cc1NC(=O)Cc1ccc(C)cc1)oc1ccccc12	8.9µM*	u	12%	21%	15µM*
Nc1ccc2nc(-c3ccc(-c4nc5ccc(N)cc5[nH]4)cc3)[nH]c2c1	x	-1%	-5%	-6%	-16%
Cc1cccc(-n2ncc3c(N4CCCC(C)C4)ncnc32)c1 (stereo not given)	x	x	x	x	0.43µM*
O=C(Nc1ccc(CN2CCOCC2)cc1)c1ccc(Br)cc1	x	12%	u	u	u
COc1ccc(C(=O)Nc2scc(-c3ccc(Cl)cc3Cl)c2C(N)=O)cc1	-9%	3.2µM*	-1%	2.8µM*	4.8µM*
Oc1ccccc1CNc1ccc(Br)cn1	u	u	-2%	u	9.5µM*
Cc1ccc2nc(SCn3nnc4ccccc4c3=O)[nH]c2c1	2.8µM*	1.8µM*	u	2.5µM*	4.8µM*
CCNC(=S)N/N=C/c1ccc(C(=O)O)cc1	-17%	-1%	-10%	1%	1%
